For assay [1], the target named is human Peroxisome Proliferator-activated Receptor alpha (PPARa), PPARA (gene 5465) (UniProt Q07869). Briefly: ATG_PPARa_TRANS: Attagene TRANS-FACTORIAL HepG2 Assay for human Peroxisome Proliferator-activated Receptor alpha (PPARa) (AID 2283001).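 As to AC50: potency for gain of reporter signal over DMSO so agonist or activator.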 In a few lines: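 Measures transcriptional activity of an exogenous chimeric PPARa-Gal4 protein in transiently transfected HepG2 cells after 24 h dosing. Reporter mRNA quantified via RT-PCR and capillary electrophoresis; DMSO served as negative control.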
human Peroxisome Proliferator-activated Receptor alpha (PPARa), PPARA (gene 5465), sequence (Q07869 whole entry, looked up, the tested form may be a part): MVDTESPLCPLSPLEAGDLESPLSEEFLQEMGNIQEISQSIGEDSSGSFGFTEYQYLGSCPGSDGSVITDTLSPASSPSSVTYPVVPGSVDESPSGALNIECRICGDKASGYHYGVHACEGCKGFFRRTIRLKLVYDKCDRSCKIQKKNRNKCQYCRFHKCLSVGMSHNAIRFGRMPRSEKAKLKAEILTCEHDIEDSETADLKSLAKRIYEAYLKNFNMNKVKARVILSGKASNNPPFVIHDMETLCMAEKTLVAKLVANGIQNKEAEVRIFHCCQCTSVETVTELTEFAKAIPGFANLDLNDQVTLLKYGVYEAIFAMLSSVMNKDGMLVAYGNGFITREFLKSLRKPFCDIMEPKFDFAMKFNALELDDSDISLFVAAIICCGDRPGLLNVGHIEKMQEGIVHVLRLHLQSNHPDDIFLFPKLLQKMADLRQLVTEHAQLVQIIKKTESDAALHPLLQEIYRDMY

Assay [2] has as its target human Peroxisome Proliferator-activated Receptor delta (PPARd), PPARD (gene 5467) (UniProt Q03181). Briefly: ATG_PPARd_TRANS: Attagene TRANS-FACTORIAL HepG2 Assay for human Peroxisome Proliferator-activated Receptor delta (PPARd) (AID 2283002). The gist of the method: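 Fluorescence from capillary electrophoresis of labelled RT-PCR reporter fragments gives the signal; DMSO sets baseline. Cells: HepG2 transiently carrying GAL4-UAS reporter units plus chimeric nuclear receptor-Gal4 proteins, exposed to chemicals for 24 h.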

In assay [3] the target is human Retinoic Acid Receptor beta (RARb), RARB (gene 5915) (UniProt P10826). Put plainly: ATG_RARb_TRANS: Attagene TRANS-FACTORIAL HepG2 Assay for human Retinoic Acid Receptor beta (AID 2283004). The gist of the method:
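Transient transfection of HepG2 with multiple reporter units → chemical dosing, 24 h → total RNA isolation → RT with oligo(dT) → reporter-specific PCR, 6-FAM primer extension, HpaI digest → capillary electrophoresis. Positive direction vs DMSO control.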

For assay [4], the target named is Retinoic acid receptor alpha (Homo sapiens) (UniProt P10276). Put plainly: ATG_RARa_TRANS: Attagene TRANS-FACTORIAL HepG2 Assay for human Retinoic Acid Receptor alpha (RARa) (AID 2283005). In a few lines:
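HepG2 transiently transfected with multiplex GAL4-UAS reporter units including a human RARa–GAL4 chimera; 24 h compound exposure. Reporter mRNA quantified by RT-PCR, 6-FAM labeling and capillary electrophoresis; gain of signal versus DMSO.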

For assay [5], the target named is Nuclear receptor subfamily 1 group I member 2 (Homo sapiens) (UniProt O75469). Briefly: ATG_PXR_TRANS: Attagene TRANS-FACTORIAL HepG2 Assay for human Pregnane X Receptor (PXR) (AID 2283008). The gist of the method: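 HepG2 cells transiently transfected with GAL4-UAS reporter units and PXR-Gal4 chimera, exposed 24 h. Reporter mRNA quantified by RT-PCR, fluorescent labelling, HpaI digestion and capillary electrophoresis; gain of signal vs DMSO.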
Nuclear receptor subfamily 1 group I member 2 (Homo sapiens), sequence (O75469 whole entry, looked up, the tested form may be a part): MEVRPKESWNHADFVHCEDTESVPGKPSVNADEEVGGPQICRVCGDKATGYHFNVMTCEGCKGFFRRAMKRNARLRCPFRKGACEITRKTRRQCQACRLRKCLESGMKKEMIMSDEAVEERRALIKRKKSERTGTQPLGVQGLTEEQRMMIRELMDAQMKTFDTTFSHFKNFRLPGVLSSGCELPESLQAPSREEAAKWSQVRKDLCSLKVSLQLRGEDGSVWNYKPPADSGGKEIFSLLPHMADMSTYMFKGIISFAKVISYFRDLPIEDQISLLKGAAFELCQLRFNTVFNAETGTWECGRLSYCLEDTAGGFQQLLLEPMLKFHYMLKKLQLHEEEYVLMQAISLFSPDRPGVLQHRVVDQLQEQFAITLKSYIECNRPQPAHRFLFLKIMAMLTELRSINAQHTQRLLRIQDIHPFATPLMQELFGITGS

The target of assay [6] is human Retinoic Acid Receptor gamma (RARg), RARG (gene 5916) (UniProt P13631). Put plainly: ATG_RARg_TRANS: Attagene TRANS-FACTORIAL HepG2 Assay for human Retinoic Acid Receptor gamma (RARg) (AID 2283009). The gist of the method:
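HepG2 cells transiently transfected with multiplexed reporter units expressing chimeric RARg-GAL4 and GAL4-UAS-driven reporters; 24 h compound exposure. Reporter mRNA quantified by RT-PCR with fluorescent labelling and capillary electrophoresis; gain-of-signal fitted relative to DMSO baseline.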

Assay [7] addresses human RAR-related Orphan Receptor gamma (RORg), RORC (gene 6097) (UniProt P51449). Put plainly: ATG_RORg_TRANS: Attagene TRANS-FACTORIAL HepG2 Assay for human RAR-related Orphan Receptor gamma (RORg) (AID 2283011). The gist of the method: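 First, HepG2 liver cells were transfected with GAL4-UAS-driven reporter constructs and the RORg-Gal4 fusion. Next, they were treated with chemical for 24 h. Finally, reporter mRNA was quantified by RT-PCR and capillary electrophoresis, with upward activity fitted against DMSO.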

In assay [8] the target is Retinoic acid receptor RXR-alpha (Homo sapiens) (UniProt P19793). Briefly: ATG_RXRa_TRANS: Attagene TRANS-FACTORIAL HepG2 Assay for human Retinoid X Receptor alpha (RXRa) (AID 2283012). The gist of the method: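 HepG2 cells transiently transfected with multiplexed GAL4-UAS reporter units and chimeric NR-GAL4 fusions, dosed 24 h. Reporter mRNA measured by RT-PCR, FAM labelling, HpaI digestion and capillary electrophoresis; gain-of-signal fitted relative to DMSO baseline.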
Retinoic acid receptor RXR-alpha (Homo sapiens), sequence (P19793 whole entry, looked up, the tested form may be a part): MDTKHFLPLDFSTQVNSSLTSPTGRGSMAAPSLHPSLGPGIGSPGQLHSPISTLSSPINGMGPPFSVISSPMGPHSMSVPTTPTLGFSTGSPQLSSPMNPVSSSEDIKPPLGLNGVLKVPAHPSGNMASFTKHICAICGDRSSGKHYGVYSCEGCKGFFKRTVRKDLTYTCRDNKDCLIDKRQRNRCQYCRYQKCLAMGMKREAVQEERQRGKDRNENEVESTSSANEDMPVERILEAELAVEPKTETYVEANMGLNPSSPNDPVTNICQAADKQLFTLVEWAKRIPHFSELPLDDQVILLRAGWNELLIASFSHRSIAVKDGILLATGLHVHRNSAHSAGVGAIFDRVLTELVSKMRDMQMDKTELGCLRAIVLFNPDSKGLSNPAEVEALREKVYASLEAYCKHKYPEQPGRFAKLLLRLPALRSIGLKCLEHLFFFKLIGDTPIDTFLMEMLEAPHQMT

Assay [9] deals with human Thyroid Receptor alpha (THRa1), THRA (gene 7067) (UniProt P10827). Briefly: ATG_THRa1_TRANS: Attagene TRANS-FACTORIAL HepG2 Assay for human Thyroid Receptor alpha (THRa1) (AID 2283014). In a few lines:
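Reporter transcript induction, read by capillary electrophoresis of 6-FAM-labelled RT-PCR products, reflects activity of a transfected THRa1-Gal4 fusion in HepG2 liver cells. Cells were dosed for 24 h; activity was fitted in the positive direction against DMSO.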

The nature of assay [10]: BSK_4H_Eotaxin3: BioMAP Diversity Plus: 4H Assay for Eotaxin 3 Biomarker Activity (AID 2283000; active = hit-call score of the fitted dose curve at least 0.9, where 1 is the maximum; inactive = score below 0.9;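 also: CCL26 protein level quantified by ELISA in parallel with SRB cytotoxicity check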). The conditions noted are these: primary human endothelial cells (HUVEC); actives raise or lower the signal. In a few lines: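 Chemicals were added to human umbilical vein endothelium cultures, and Eotaxin-3 was quantified by ELISA at 24 h. Values were derived by bidirectional fitting with DMSO serving as negative control and activity baseline.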

Read-out in assay [11]: Intercellular Adhesion Molecule 1 (ICAM1), ICAM1 (gene 3383)
Put plainly: BSK_3C_ICAM1: BioMAP Diversity Plus: 3C Assay for Intercellular Adhesion Molecule 1 (ICAM1) Biomarker Activity (AID 2283003; active = hit-call score of the fitted dose curve at least 0.9, where 1 is the maximum; inactive = score below 0.9). The conditions noted are these: primary human endothelial cells (HUVEC); actives raise or lower the signal. In a few lines: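 Primary human umbilical vein endothelial cells in the BioMAP 3C system were exposed to chemicals for 24 h, then ICAM-1 was quantified by ELISA. Activity was fitted bidirectionally against the DMSO negative control baseline.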

Assay [12] is described as follows: BSK_3C_Proliferation: Cell Proliferation Assessment in the BioMAP Diversity Plus: 3C Assay (AID 2283006; active = hit-call score of the fitted dose curve at least 0.9, where 1 is the maximum; inactive = score below 0.9;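 also: potency may reflect either rise or fall in cell number versus DMSO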). The conditions noted are these: primary human endothelial cells (HUVEC). The gist of the method:
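Human umbilical vein endothelial cells were grown sub-confluent and exposed to chemical for 48 h, then fixed with 10% TCA and stained with 0.1% sulforhodamine B; absorbance at 560 nm gave relative cell number, fitted bidirectionally against DMSO baseline.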

Assay [13] concerns the target Peroxisome proliferator-activated receptor gamma (Homo sapiens) (UniProt P37231). Put plainly: ATG_PPARg_TRANS: Attagene TRANS-FACTORIAL HepG2 Assay for human Peroxisome Proliferator-activated Receptor-gamma (PPARg) (AID 2283007). In a few lines: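 Chimeric NR-Gal4 transactivation is measured in transiently transfected HepG2 cells by reporter mRNA induction at 24 h. Detection uses RT-PCR with fluorescent labelling and capillary electrophoresis; DMSO defines baseline.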

Assay [14] addresses human RAR-related Orphan Receptor beta (RORb), RORB (gene 6096) (UniProt Q92753). Briefly: ATG_RORb_TRANS: Attagene TRANS-FACTORIAL HepG2 Assay for human RAR-related Orphan Receptor beta (RORb) (AID 2283010). In a few lines:
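HepG2 cells were transiently transfected with multiplexed GAL4-UAS reporter units expressing chimeric nuclear receptor–GAL4 proteins, then dosed for 24 h. Reporter mRNA was quantified by RT-PCR with fluorescent labelling and capillary electrophoresis; gain of signal was fitted relative to DMSO.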

Read-out in assay [15]: E-selectin (Homo sapiens) (UniProt P16581)
Put plainly: BSK_3C_Eselectin: BioMAP Diversity Plus: 3C Assay for Eselectin Biomarker Activity (AID 2283015; active = hit-call score of the fitted dose curve at least 0.9, where 1 is the maximum; inactive = score below 0.9;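 also: cell surface E-selectin protein quantified by ELISA 24 h after dosing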). The conditions noted are these: primary human endothelial cells (HUVEC); actives raise or lower the signal. In a few lines:
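ELISA read-out of E-selectin on endothelial monolayers after 24 h chemical treatment. Human umbilical vein primary cells served as the system, with DMSO defining baseline activity for bidirectional fitting.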

Read-out in assay [16]: Interleukin-1 alpha (IL1a), IL1A (gene 3552)
Put plainly: BSK_BE3C_IL1a: BioMAP Diversity Plus: BE3C Assay for Interleukin-1 alpha (IL1a) Biomarker Activity (AID 2283016; active = hit-call score of the fitted dose curve at least 0.9, where 1 is the maximum; inactive = score below 0.9). Particulars: primary human bronchial epithelial cells; actives raise or lower the signal. In a few lines: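 Human primary bronchial epithelial cells (BE3C system) were dosed with compound and IL-1a measured by ELISA 24 h later. Activity was fitted bidirectionally against DMSO baseline; cytotoxicity was tracked in parallel cultures by SRB total-protein staining.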

Read-out in assay [17]: Monocyte Chemoattractant Protein-1 (MCP1), CCL2 (gene 6347)
Put plainly: BSK_3C_MCP1: BioMAP Diversity Plus: 3C Assay for Monocyte Chemoattractant Protein-1 (MCP1) Biomarker Activity (AID 2283017; active = hit-call score of the fitted dose curve at least 0.9, where 1 is the maximum; inactive = score below 0.9). Particulars: primary human endothelial cells (HUVEC); actives raise or lower the signal. In a few lines: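 ELISA read-out of MCP-1 from human umbilical vein endothelial cell cultures harvested 24 h post-dosing. Gain or loss of signal was fitted relative to DMSO.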

Read-out in assay [18]: Monocyte Chemoattractant Protein-1 (MCP1), CCL2 (gene 6347)
Briefly: BSK_4H_MCP1: BioMAP Diversity Plus: 4H Assay for Monocyte Chemoattractant Protein-1 (MCP1) Biomarker Activity (AID 2283018; active = hit-call score of the fitted dose curve at least 0.9, where 1 is the maximum; inactive = score below 0.9). The conditions noted are these: primary human endothelial cells (HUVEC); actives raise or lower the signal. In a few lines:
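Human umbilical vein endothelial cells (4H system) dosed with chemical; MCP-1 measured by ELISA 24 h after dosing. Bidirectional curve fitting against DMSO negative control as baseline; parallel SRB total-protein staining tracks overt cytotoxicity.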

Read-out in assay [19]: Human Leukocyte Antigen - DR isotype (HLADR), HLA-DRA (gene 3122)
Put plainly: BSK_3C_HLADR: BioMAP Diversity Plus: 3C Assay for Human Leukocyte Antigen - DR isotype (HLADR) Biomarker Activity (AID 2283019; active = hit-call score of the fitted dose curve at least 0.9, where 1 is the maximum; inactive = score below 0.9). The conditions noted are these: primary human endothelial cells (HUVEC); actives raise or lower the signal. In a few lines: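 ELISA readout of surface HLA-DR on human umbilical vein endothelium, taken 24 h after chemical treatment. Gain- and loss-of-signal were both fitted relative to DMSO.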

Assay [20] concerns the target human Retinoid X Receptor beta (RXRb), RXRB (gene 6257) (UniProt P28702). Put plainly: ATG_RXRb_TRANS: Attagene TRANS-FACTORIAL HepG2 Assay for human Retinoid X Receptor beta (RXRb) (AID 2283013). In a few lines: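 HepG2 cells transiently transfected with multiplexed reporter units driven by GAL4-UAS and exogenous chimeric NR-Gal4 proteins; treated 24 h. Reporter mRNA measured by RT-PCR, 6-FAM labelling and capillary electrophoresis; gain-of-signal fitted versus DMSO baseline.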

SMILES strings stand for the structures. Records with an inconclusive call do not appear. The source made the active and inactive calls. The calls were made as follows, unless noted: active = hit-call score of the fitted dose curve at least 0.9, where 1 is the maximum; inconclusive = response in the unintended direction; inactive = score below 0.9.

human Retinoic Acid Receptor beta (RARb), RARB (gene 5915), sequence (P10826 whole entry, looked up): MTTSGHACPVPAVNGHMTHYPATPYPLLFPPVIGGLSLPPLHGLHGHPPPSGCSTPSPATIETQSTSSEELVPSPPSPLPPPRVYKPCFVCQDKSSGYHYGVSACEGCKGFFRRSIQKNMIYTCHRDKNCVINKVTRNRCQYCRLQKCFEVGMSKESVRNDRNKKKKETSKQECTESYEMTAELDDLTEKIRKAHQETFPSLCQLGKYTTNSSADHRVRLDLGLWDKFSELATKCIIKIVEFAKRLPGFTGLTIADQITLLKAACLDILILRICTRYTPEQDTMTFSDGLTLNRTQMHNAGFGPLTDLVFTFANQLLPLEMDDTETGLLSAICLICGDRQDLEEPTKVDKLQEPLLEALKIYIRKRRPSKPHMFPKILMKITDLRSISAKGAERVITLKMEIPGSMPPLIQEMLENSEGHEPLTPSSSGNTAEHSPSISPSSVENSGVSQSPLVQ
human Retinoic Acid Receptor gamma (RARg), RARG (gene 5916), sequence (P13631 whole entry, looked up, the tested form may be a part): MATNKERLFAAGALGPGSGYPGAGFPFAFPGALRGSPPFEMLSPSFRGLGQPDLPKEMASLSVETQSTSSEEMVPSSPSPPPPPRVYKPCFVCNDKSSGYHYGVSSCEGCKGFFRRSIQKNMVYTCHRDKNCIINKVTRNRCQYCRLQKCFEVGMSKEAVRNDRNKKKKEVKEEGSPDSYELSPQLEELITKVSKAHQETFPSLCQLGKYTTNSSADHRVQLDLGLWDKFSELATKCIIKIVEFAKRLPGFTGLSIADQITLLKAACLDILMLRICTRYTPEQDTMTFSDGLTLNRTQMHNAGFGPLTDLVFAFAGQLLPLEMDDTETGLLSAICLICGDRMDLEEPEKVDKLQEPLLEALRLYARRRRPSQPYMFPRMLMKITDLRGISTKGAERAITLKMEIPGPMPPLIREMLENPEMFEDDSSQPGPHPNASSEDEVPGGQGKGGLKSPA
human Thyroid Receptor alpha (THRa1), THRA (gene 7067), sequence (P10827 whole entry, looked up, the tested form may be a part): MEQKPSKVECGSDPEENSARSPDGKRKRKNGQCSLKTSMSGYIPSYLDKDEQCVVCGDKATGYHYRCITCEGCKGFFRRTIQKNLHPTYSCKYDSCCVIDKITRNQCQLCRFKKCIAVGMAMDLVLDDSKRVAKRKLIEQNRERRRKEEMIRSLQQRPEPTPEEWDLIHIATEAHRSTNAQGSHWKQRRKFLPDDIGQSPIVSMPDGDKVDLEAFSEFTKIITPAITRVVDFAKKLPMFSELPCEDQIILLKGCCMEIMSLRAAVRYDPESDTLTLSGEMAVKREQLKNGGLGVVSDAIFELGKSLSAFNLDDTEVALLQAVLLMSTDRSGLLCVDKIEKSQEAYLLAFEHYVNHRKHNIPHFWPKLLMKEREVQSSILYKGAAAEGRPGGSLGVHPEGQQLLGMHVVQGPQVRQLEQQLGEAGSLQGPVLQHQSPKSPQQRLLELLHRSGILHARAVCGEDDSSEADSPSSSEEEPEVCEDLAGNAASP
human Peroxisome Proliferator-activated Receptor delta (PPARd), PPARD (gene 5467), sequence (Q03181 whole entry, looked up, the tested form may be a part): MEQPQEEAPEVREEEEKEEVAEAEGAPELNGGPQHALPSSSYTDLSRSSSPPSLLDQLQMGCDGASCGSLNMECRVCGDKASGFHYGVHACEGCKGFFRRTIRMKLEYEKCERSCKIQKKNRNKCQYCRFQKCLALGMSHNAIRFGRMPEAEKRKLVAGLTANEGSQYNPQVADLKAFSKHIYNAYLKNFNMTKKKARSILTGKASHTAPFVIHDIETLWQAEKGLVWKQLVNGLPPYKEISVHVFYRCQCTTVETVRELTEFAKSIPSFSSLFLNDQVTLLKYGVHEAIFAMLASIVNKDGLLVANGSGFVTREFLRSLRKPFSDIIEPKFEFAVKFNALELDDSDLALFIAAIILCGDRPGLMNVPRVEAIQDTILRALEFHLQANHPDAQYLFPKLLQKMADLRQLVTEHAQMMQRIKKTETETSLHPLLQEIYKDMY
Peroxisome proliferator-activated receptor gamma (Homo sapiens), sequence (P37231 whole entry, looked up, the tested form may be a part): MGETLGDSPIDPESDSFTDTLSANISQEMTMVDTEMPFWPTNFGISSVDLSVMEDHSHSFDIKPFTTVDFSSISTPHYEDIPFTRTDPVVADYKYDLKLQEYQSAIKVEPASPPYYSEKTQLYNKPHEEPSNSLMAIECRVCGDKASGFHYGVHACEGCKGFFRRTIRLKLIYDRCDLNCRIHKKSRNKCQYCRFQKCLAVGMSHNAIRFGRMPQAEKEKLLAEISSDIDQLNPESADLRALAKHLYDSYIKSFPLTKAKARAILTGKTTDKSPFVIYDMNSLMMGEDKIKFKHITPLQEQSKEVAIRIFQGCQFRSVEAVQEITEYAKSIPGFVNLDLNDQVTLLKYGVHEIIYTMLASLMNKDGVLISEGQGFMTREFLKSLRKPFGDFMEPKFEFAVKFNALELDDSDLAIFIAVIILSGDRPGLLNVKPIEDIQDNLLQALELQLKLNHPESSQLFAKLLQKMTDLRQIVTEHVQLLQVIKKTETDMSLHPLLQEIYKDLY
Retinoic acid receptor alpha (Homo sapiens), sequence (P10276 whole entry, looked up, the tested form may be a part): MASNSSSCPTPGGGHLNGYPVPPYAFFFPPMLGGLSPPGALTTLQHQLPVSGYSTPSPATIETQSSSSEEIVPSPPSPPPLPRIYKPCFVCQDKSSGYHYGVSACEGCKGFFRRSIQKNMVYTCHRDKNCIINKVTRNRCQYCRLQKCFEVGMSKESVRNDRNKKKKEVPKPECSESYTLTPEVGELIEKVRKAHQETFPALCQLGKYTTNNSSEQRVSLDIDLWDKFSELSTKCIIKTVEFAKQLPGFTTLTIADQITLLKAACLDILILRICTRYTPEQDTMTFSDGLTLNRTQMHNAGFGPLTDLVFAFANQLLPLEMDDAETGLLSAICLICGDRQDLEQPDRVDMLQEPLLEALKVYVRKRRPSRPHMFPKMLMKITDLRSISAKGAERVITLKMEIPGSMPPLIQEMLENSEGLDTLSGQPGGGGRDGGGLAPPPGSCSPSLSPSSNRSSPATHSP
human Retinoid X Receptor beta (RXRb), RXRB (gene 6257), sequence (P28702 whole entry, looked up, the tested form may be a part): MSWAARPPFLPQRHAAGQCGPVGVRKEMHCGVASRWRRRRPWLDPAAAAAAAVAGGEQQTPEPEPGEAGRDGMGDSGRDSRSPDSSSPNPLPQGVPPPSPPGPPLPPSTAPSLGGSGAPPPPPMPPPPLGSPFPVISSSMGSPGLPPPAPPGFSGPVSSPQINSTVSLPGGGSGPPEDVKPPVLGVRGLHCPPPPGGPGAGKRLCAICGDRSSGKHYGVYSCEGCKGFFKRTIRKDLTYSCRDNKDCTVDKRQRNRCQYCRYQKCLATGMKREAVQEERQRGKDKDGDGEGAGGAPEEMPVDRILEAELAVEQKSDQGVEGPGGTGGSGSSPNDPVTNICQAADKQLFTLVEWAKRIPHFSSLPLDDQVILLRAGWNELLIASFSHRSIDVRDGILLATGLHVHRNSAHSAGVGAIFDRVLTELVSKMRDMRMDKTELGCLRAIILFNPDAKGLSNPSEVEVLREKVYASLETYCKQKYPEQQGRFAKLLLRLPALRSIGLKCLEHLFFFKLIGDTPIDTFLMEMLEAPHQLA

Turning to `CC1(C)C(=O)N(CO)C(=O)N1CO`, the outcome in assay [1], in [2], in assay [3], in [4], in assay [5] and in [6] was inactive. The compound was called inactive in [7], in assay [8] and in [9].

As to `CCOC(=O)C1=NOC(c2ccccc2)(c2ccccc2)C1`, the outcome in [10], in [11], in assay [5], in [14], in assay [8] and in [15] was inactive. Besides, the result in assay [17], in assay [18] and in assay [19] was inactive. The AC50 is 28.4 µM (active) in assay [12], 100 µM (active) in [13] and 0.129 µM (active) in assay [16].

As for `CCOC(=O)[C@H](O)[C@@H](O)C(=O)OCC`, the result in assay [1], in [2], in assay [3], in assay [4], in [13] and in assay [8] was inactive. The call in assay [20] and in [9] was inactive. The AC50 in [5] is 68.2 µM (active).

Take `CCC(C)C(=O)OC` (stereo not drawn): the compound was called inactive in [1], in assay [2], in assay [3], in assay [4], in assay [13] and in assay [5]. The compound was classed as inactive in [8] and in assay [20].

For `C=C[C@@]1(C)CC(=O)[C@]2(O)[C@@]3(C)[C@@H](O)CCC(C)(C)[C@@H]3[C@H](O)[C@H](OC(C)=O)[C@@]2(C)O1`, the AC50 is 3.28 µM (active) in [1]; 3.2 µM (active) in assay [13]; 26.9 µM (active) in assay [8]; 3.64 µM (active) in assay [20]; 33.4 µM (active) in assay [9]. The result in [2], in assay [3], in [4] and in assay [6] was inactive.

For `CC1=CC(C)C(C=O)CC1` (stereo not drawn), the outcome in [1], in assay [2], in assay [3], in [4], in assay [13] and in assay [6] was inactive. Also, the call in assay [14], in assay [7], in assay [8] and in [20] was inactive. Further, the AC50 in assay [5] is 27.8 µM (active).

For the origin of these results see PubChem BioAssay (EPA / NIEHS).
